GLP1R inv ag: GLP-1 receptor (human) inverse agonism; P43220; HEK293 GLP-1R CRE-luciferase, luminescence, 24 h; GLP-1R form is constitutively active; Potency, µM (series often up to 38.3 µM), most hits filed as inhibitors; 410,000 tested, 1.6% active; AID 624417; also: nearly all actives have a fitted effect of over 55% in size
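qHTS in 1536-well format: reporter HEK293 cells expressing constitutive GLP-1R activity in DMEM + 10% Nu serum, 24 hr with compounds at 37 deg C, luminescence read after 12 min with detection reagent.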
rTrxR1 inhibitor: rat TrxR1 inhibition; O89049; recombinant rTrxR1, NADPH fluorescence consumption, selenite substrate; Potency, µM (top dose mostly 114 µM), actives largely listed as inhibitors; 390,000 tested, 1% active; AID 588453; also: nearly all actives have a fitted effect of over 65% in size
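Rat TrxR1 (90 nM in the dispensed reagent) was pre-reduced with 400 uM NADPH for 5 min at room temperature, then incubated with compound for 15 min. After 400 uM selenite was added, NADPH fluorescence (Ex 340/Em 450 nm) was followed for 8 min.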
TrxR1 substrate: rat thioredoxin reductase 1 substrate activity; purified TrxR1 substrate turnover, NADPH consumption readout; Potency, µM (top dose mostly 114 µM); 390,000 tested, 0.01% active; AID 588456; also: nearly all actives have a fitted effect of over 50% in size
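Rat TrxR1, dispensed at 90 nM, was prereduced with 400 uM NADPH (final) for 5 min at ~22 deg C, then incubated with compound 15 min before 400 uM selenite. A first-read NADPH fluorescence drop versus no-compound background flagged substrates.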
IDH1 R132H inh: blocks human mutant IDH1 R132H enzyme; Potency, µM (top dose mostly 76.6 µM), usual class: inhibitors; 390,000 tested, 0.093% active; O75874; IDH1-R132H enzyme, NADPH consumption, diaphorase/resazurin fluorescence; also: nearly all actives have a fitted effect of over 65% in size
Target sequence (O75874 whole entry R132H, stated change not applied): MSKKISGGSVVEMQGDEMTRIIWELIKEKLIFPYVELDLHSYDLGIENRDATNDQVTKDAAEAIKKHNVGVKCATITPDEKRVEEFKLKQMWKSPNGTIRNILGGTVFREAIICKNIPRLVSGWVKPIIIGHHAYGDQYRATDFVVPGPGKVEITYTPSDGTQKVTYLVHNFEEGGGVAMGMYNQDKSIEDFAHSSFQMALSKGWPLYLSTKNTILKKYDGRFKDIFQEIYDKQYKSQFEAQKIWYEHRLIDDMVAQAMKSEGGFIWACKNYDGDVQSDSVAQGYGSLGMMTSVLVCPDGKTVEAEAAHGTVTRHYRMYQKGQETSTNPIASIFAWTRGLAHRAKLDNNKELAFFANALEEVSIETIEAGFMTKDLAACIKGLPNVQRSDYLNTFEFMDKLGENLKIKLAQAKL
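IDH1-R132H (0.5 ug/mL dispensed) in pH 7.5 Tris buffer was preincubated 30 min with compound, then given a substrate mix of 0.016 mM NADPH and 2 mM alpha-KG for 80 min at room temperature; remaining NADPH was read by diaphorase/resazurin fluorescence.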
HEK293 tox: cytotoxicity in counter-screen for GLP-1R inverse agonists. HEK293 cAMP-luciferase reporter cells, luminescence, 24 h. Potency, µM (series often up to 38.3 µM), hits mostly inhibitors. 410,000 tested, 0.13% active. AID 624418;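 also: loss of luciferase light is scored as toxicity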
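MLSMR compounds, 24 hr on cells at 37 deg C/5% CO2; luminescence after luciferase reagent (12 min RT). Inhibition counted as the undesired cytotoxic outcome.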
GLP1R ag: activates the human GLP-1 receptor; P43220; HEK293 GLP-1R CRE-luciferase, luminescence, 4-6 h; cells express a hypersensitive GLP-1R form; Potency, µM (top dose mostly 45.6 µM), actives largely listed as activators; 380,000 tested, 0.007% active
Numbers stand for hits; – = inactive; ? = inconclusive; · = not tested or not shown. Sampled rows, rich in hits. Any-hit rate of the full collection: about 2.7%. Calls follow the shape of the dose curve; as a rule, active = well fitted curve in the direction sought with a large enough effect; inconclusive = small, poorly fitted or top-dose-only effect, or another doubt; inactive = no such curve, though single readings can be large; an effect the other way counts as inactive or inconclusive.

SMILES	GLP1R inv ag	rTrxR1 inhibitor	TrxR1 substrate	IDH1 R132H inh	HEK293 tox	GLP1R ag
O=S(=O)(c1cccc(NC(=S)Nc2ccc(Br)cc2Cl)c1)N1CCOCC1	?	18µM	–	–	–	–
COc1cc(NC(=O)c2c(-c3ccc(C)cc3)nnc3ccccc23)cc(OC)c1OC	–	–	–	–	–	·
O=C(Nc1cccc(Cl)c1)Nc1cc(S(=O)(=O)N2CCCCC2)ccc1Cl	2.8µM	–	–	–	–	–
O=c1c2c([nH]n1-c1ccccc1)C[C@@H](C1CCCCC1)O[C@H]2c1ccc(F)cc1	2.2µM	·	·	·	–	–
COC(=O)C1=C(C)Nc2nnnn2C1c1ccccc1Cl (stereo unspecified)	–	–	–	–	–	–
CC(=O)Nc1ccc(NC(=S)NC(=O)c2ccc(C(C)(C)C)cc2)cc1	·	·	·	·	·	–
COc1cc(S(=O)(=O)O)c(C)cc1N=Nc1c(O)ccc2cc(S(=O)(=O)O)ccc12	·	–	–	·	·	·
COC(C/C=C\C(=O)[C@H](C)OCc1ccccc1)OC	–	45µM	–	–	–	–
CCOC(=O)c1cc(-c2ccc(F)cc2)n(CCC(=O)NCc2ccc(C)cc2)c1C	10µM	–	–	–	–	·
Cc1noc(NS(=O)(=O)c2ccc(NC(=O)c3ccoc3C)cc2)c1C	–	28.2µM	–	–	–	–
CCN(C(=O)c1cc2c(s1)-c1c(C)cccc1OC2)c1cc(C)ccc1C	11µM	–	–	–	–	·
Cc1onc(-c2ccccc2Cl)c1C(=O)Oc1cccc2cccnc12	13µM	–	–	–	?	–
Cc1noc(C)c1S(=O)(=O)N(CC(=O)NCc1ccccc1Cl)c1ccc(C(C)C)cc1	–	–	–	–	–	–
COc1cccc(/C=N/NC(=O)c2ccoc2C)c1O	1.3µM	–	–	–	–	–
Cc1onc(-c2ccc(Cl)cc2Cl)c1-c1csc(COc2ccccc2)n1	2.8µM	–	–	–	–	–
CCc1cc2c(CN3CCN(Cc4ccccc4)CC3)cc(=O)oc2cc1O	?	–	–	–	–	?
CC(=O)C(Sc1nn(C)c(=S)s1)C(=O)Nc1ccccc1 (stereo unspecified)	–	22µM	–	–	–	–
O=C(NC(=S)Nc1cccc(Cl)c1N1CCCCC1)c1ccc2c(c1)OCCO2	?	–	–	–	–	–
CC(C)(C)NCC(O)(c1ccc(Cl)cc1)c1ccc(Cl)cc1	4.5µM	–	–	–	?	–
COC(=O)c1ccc(CCc2cc(O)c(Br)cc2O)cc1	–	22µM	–	–	–	–
Cc1ccc2c(CC(=O)Nc3cccc(Cl)c3C)coc2c1	–	–	–	–	–	·
CCOC(=O)C1=C(NC(=S)NC(=O)c2ccccc2)c2ccccc2CC1(C)CC (stereo unspecified)	5µM	–	–	–	11µM	–
CCOc1ccc(C(=O)O/N=C(\N)c2ccccn2)cc1	2.5µM	–	–	–	?	–
COc1ccc(/C(C)=N/NC(=S)NCCc2ccccc2)c(O)c1	2µM	–	–	–	?	–
Cc1nn(-c2cccc(Cl)c2)c2nc(-c3cccnc3)cc(C(F)(F)F)c12	–	–	–	–	–	·
SMILES	GLP1R inv ag	rTrxR1 inhibitor	TrxR1 substrate	IDH1 R132H inh	HEK293 tox	GLP1R ag
COc1ccc(Cl)cc1NC(=O)C(C)N(C)Cc1ccc(C(F)(F)F)cc1 (stereo unspecified)	8.9µM	–	–	–	–	–
CC(=O)Nc1c(C(=O)Nc2ccccc2F)oc2ccccc12	–	–	–	–	–	–
COc1ccc(S(=O)(=O)N2CCN(C(=O)/C=C/c3ccco3)CC2)cc1	–	13µM	–	–	–	–
COc1ccc(C(=O)NC(=S)Nc2ccc(S(=O)(=O)Nc3cc(OC)nc(OC)n3)cc2)cc1	–	56µM	–	–	–	–
CC(=O)Nc1nc2n(n1)C(c1ccccc1)C=C(c1ccccc1)N2 (stereo unspecified)	–	40µM	–	–	–	–
Cc1ccc(Cl)cc1N1CCN(C(=O)C2CCCN(Cc3nc(-c4cccc(Cl)c4)oc3C)C2)CC1 (stereo unspecified)	4µM	–	–	–	–	·
CCCCCNC(=O)c1cccc(S(=O)(=O)N2CC3(C)CC2CC(C)(C)C3)c1 (stereo unspecified)	6.3µM	–	–	–	–	–
Cc1[nH]c2ccccc2c1CCNS(=O)(=O)c1ccc(S(N)(=O)=O)cc1	–	–	–	–	–	–
COc1cc(NCCC(=O)c2cccs2)c(OC)cc1Cl	–	18µM	–	–	–	–
CCOc1ccc(-c2nnc(SCC(=O)NCc3ccccc3)o2)cc1	–	–	–	–	–	·
Cc1cc(N2CCCCC2)nc2ccc(NC(=O)c3ccc(Br)o3)cc12	2.8µM	–	–	–	?	–
Cc1ccc(-c2csc(NC(=O)c3cccc(N4C(=O)CCC4=O)c3)n2)o1	–	20µM	–	–	–	–
COC(=O)/C=C/c1ccccc1S(=O)(=O)NC(C)C	·	–	–	·	·	·
C=CCN1C(=O)[C@]2(c3ccccc31)C1CCCC=C1C(C#N)=C(N)C2(C#N)C#N (stereo partly specified)	–	–	–	–	–	–
COc1cc(-c2nnc(SCC(=O)Oc3ccccc3Cl)o2)cc(OC)c1OC	–	–	–	–	–	·
Cc1ccc(N2CC(NC(=O)C3CCCCC3)CC2=O)cc1C (stereo unspecified)	–	–	–	–	–	·
Nc1ccc(C(=O)N/N=C/c2cn(Cc3cccc(F)c3)c3ccccc23)cc1	5.01µM	–	–	–	–	–
O=C(NCCCN1CCOCC1)c1cc(-c2cccs2)on1	–	15.8µM	–	–	–	–
Cn1cnnc1Sc1ccc(/C=C/C(=O)c2ccc(O)cc2)cc1[N+](=O)[O-]	–	22.4µM	–	–	–	–
CCc1ccc(-c2cc(C)no2)cc1S(=O)(=O)N1CCC(C)CC1	?	–	–	–	–	–
CCCN(CC(=O)Nc1ccccc1OC)C(=O)c1cc(-c2ccccc2)nn1-c1ccccc1	10µM	–	–	–	–	–
O=C1/C(=C\c2ccc(O)c(O)c2)SC(=S)N1Cc1ccccc1	?	–	–	?	10µM	–
CC(C)C[C@H](CO)N(Cc1ccccc1)S(=O)(=O)N(Cc1ccccc1)[C@@H](CO)CC(C)C	5.6µM	–	–	–	?	–
CC1(C)CC(=O)C(CS(=O)(=O)c2ccccc2)=C(O)C1	?	50µM	–	–	–	–
Cc1cc(C(=O)c2ccc(Cl)cc2)c(NC(=O)CCl)s1	?	4µM	–	–	?	–
O=C(Nc1ccccc1)c1cc(C2CCCCN2C(=O)CCCc2ccccc2)on1 (stereo unspecified)	?	·	·	·	–	–
COc1ccc(Cl)cc1NC(=O)CSc1cn(CC(=O)N2CCCCC2)c2ccccc12	?	–	–	–	–	·

Screening results: PubChem BioAssay, National Center for Advancing Translational Sciences (NCATS)
